Efflux pump inh: inhibitors of Candida efflux pumps in yeast, primary screen, S. cerevisiae, Nile Red, multiplex | inhibition, % at 10 µM | AID 485275, 2010 | S. cerevisiae Candida pump triplex | actives 0.44% (n = 330,000);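 active = plate passing quality check with inhibition over a set limit, or well fluorescence over plate mean plus 4 SD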;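 note: Nile Red retained in pooled yeast measured as flow cytometry median fluorescence; higher means more Nile Red kept so more efflux inhibition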
ERp5 inh: inhibitors of ERp5-driven insulin aggregation, primary screen, biochemical, turbidity, absorbance 650 nm, single point. Protein disulfide-isomerase A6 (Homo sapiens), Q15084. 90 min. inhibition, % at 9.99 µM. actives 0.05% (n = 350,000). AID 651711, 2012;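 active = mean replicate inhibition above about 25%, with every replicate also reaching it, limit read from the data, passing the limit was not always enough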
Target sequence (Q15084 whole entry, looked up): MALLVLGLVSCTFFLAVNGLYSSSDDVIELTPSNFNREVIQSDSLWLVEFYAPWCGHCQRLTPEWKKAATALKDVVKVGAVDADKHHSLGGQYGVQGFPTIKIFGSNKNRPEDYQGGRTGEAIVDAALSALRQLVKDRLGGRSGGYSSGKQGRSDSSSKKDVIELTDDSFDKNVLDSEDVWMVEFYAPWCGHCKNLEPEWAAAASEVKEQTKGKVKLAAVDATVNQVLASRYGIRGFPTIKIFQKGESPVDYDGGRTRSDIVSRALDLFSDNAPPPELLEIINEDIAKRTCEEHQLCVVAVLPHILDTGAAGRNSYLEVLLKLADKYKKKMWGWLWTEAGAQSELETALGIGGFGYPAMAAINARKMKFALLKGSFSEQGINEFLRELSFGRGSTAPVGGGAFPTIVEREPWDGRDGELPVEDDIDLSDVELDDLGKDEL
PvdQ inh: P. aeruginosa PvdQ acylase inhibitors, primary screen, biochemical, fluorescence, plate reader and imaging, single point; PvdQ acylase [Pseudomonas aeruginosa LESB58]; purified PvdQ acylase; inhibition, % at 10 µM; actives 0.063% (n = 340,000); AID 488965, 2010; in the data active = inhibition above about 30%, passing the limit was not always enough
PDI turbidity: inhibitors of human PDI, primary screen, biochemical, turbidity, single point, plate reader | Protein disulfide-isomerase (Homo sapiens), P07237 | PDI insulin aggregation turbidity, A650, 90 min | inhibition, % at 10 µM | actives 0.052% (n = 350,000) | AID 588391, 2011;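 active = mean inhibition across replicates of 30% or more, whatever share of single replicates reach that level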
Rtt109 Vps75: inhibitors of C. albicans Rtt109/Vps75 HAT, primary screen, biochemical, ThioGlo CoA-SH fluorescence, plate reader | purified Rtt109/Vps75, 4 h | inhibition, % at 34.9 µM | actives 0.16% (n = 330,000);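 active = inhibition of at least 50% in every replicate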
Yeast cmpd fluor: flagged as fluorescent in efflux inhibitor counter-screen | actives 4% (n = 1,700) | shares compounds with Efflux pump inh | S. cerevisiae AD/pABC3, compound fluorescence, flow cytometry | fluorescence ratio to DMSO, % at 10 µM;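 active = fluorescence ratio to DMSO above its plate's cutoff, the plate mean ratio plus 5 SD, cut at about 210% in these data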;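 note: unstained yeast with no Nile Red so the signal is compound autofluorescence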
CaMdr1 efflux inh: inhibitors of Candida albicans Mdr1 efflux, confirmation, flow cytometry, singleplex, Cherry Pick1 set; shares compounds with Efflux pump inh; actives 1% (n = 1,700); inhibition, % at 10 µM; AID 588518, 2011; S. cerevisiae AD/CaMDR1, Nile Red efflux; in the data active = inhibition above about 26%;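 note: higher means more Nile Red retained so more efflux inhibition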
CaCdr2 efflux inh: inhibitors of Candida albicans Cdr2 efflux pump, confirmation, S. cerevisiae AD/CaCDR2, flow cytometry, cherry pick 1, singleplex | shares compounds with Efflux pump inh | Nile Red retention | Nile Red retention ratio vs DMSO, % at 10 µM | actives 4% (n = 1,700) | AID 588520, 2011; in the data active = Nile Red retention ratio vs DMSO above about 190%;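 note: higher ratio means more blocking of Cdr2 efflux of the dye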
CaCdr1 efflux inh: inhibitors of Candida albicans Cdr1 efflux pump, confirmation, S. cerevisiae AD/CaCDR1, flow cytometry, cherry pick 1, singleplex; shares compounds with Efflux pump inh; Nile Red efflux; inhibition, % at 10 µM; actives 1% (n = 1,700); AID 588522, 2011;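 active = inhibition above the screen-wide mean plus twice its standard deviation, cut at about 32% in these data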
Hits are given with their value. This is a sample that favours compounds with a hit; in the whole collection about 0.54% have one here.

`COc1cc(S(=O)(=O)Nc2ccccn2)ccc1F` gave Efflux pump inh 0.7, PvdQ inh inactive, PDI turbidity inactive, Rtt109 Vps75 inactive, Yeast cmpd fluor inactive, CaMdr1 efflux inh inactive, CaCdr2 efflux inh inactive and CaCdr1 efflux inh inactive.
For Cc1ccc(S(=O)(=O)NCC[C@H]2CC[C@H](NC(=O)c3cccc(F)c3)[C@H](CO)O2)cc1 the results were ERp5 inh inactive.
`COc1ccc(CNC(=O)C(C)n2nc(C)c3c(C)n(-c4ccc(C)cc4)nc3c2=O)cc1` (stereo not given) gave Efflux pump inh inactive, PvdQ inh inactive, PDI turbidity inactive, Rtt109 Vps75 inactive, Yeast cmpd fluor inactive, CaMdr1 efflux inh inactive, CaCdr2 efflux inh inactive and CaCdr1 efflux inh inactive.
c1ccc(Nc2ccc3c4c(cccc24)CC3)cc1 was read as Efflux pump inh inactive, PvdQ inh inactive, PDI turbidity inactive and Rtt109 Vps75 inactive.
`CCC(=O)N1[C@@H]2c3cccc(=O)n3C[C@@H]2[C@@H](CO)[C@@H]1C(=O)NC1CCCC1` gave ERp5 inh inactive.
For COc1ccccc1CNC(=O)C[C@H]1C[C@H]2c3cc(NC(=O)NC4CCCC4)ccc3O[C@H]2[C@H](CO)O1 the results were ERp5 inh inactive.
Screening COc1cc(/C=C(\C#N)C(=O)NCCc2ccccc2)cc(OC)c1O returned Efflux pump inh inactive, ERp5 inh inactive, PvdQ inh inactive, PDI turbidity inactive and Rtt109 Vps75 inactive.
Screening COc1ccc2c3c(n(C)c2c1)[C@@H](CO)N(C(=O)CC1CC1)CC31CCN(Cc2ccncc2)CC1 returned ERp5 inh inactive.
For Cc1cc(C(=O)N/N=C/c2cccc([N+](=O)[O-])c2)c2ccccc2n1 the results were Efflux pump inh 8.3, ERp5 inh inactive, PvdQ inh inactive, PDI turbidity inactive, Rtt109 Vps75 inactive, Yeast cmpd fluor 845.4, CaMdr1 efflux inh 60.3, CaCdr2 efflux inh inactive and CaCdr1 efflux inh inactive.
`CCOc1ccc2nc(NC(=O)CCn3cccc3)sc2c1` gave Efflux pump inh 1.0, ERp5 inh inactive, PvdQ inh inactive, PDI turbidity inactive, Rtt109 Vps75 inactive, Yeast cmpd fluor inactive, CaMdr1 efflux inh inactive, CaCdr2 efflux inh inactive and CaCdr1 efflux inh inactive.
Cc1noc(C)c1NC(=O)N(C)C[C@@H]1Oc2ncc(C#CC3CC3)cc2C(=O)N([C@@H](C)CO)C[C@H]1C was read as ERp5 inh inactive.
`COc1cc(C=C(c2nc3ccccc3s2)c2nc3ccccc3s2)ccc1O` gave Efflux pump inh inactive, ERp5 inh inactive, PvdQ inh inactive, PDI turbidity inactive and Rtt109 Vps75 inactive.
`COc1ccc(C(=O)/C=C/c2ccc(O)cc2)c(O)c1C/C=C(\C)CCC=C(C)C` gave Efflux pump inh 1.3, ERp5 inh inactive, PvdQ inh inactive, Rtt109 Vps75 inactive, Yeast cmpd fluor inactive, CaMdr1 efflux inh inactive, CaCdr2 efflux inh inactive and CaCdr1 efflux inh inactive.
Screening O=C(Nc1ccccc1-c1nnc(SCc2ccccc2)o1)c1ccccc1 returned Efflux pump inh inactive, PvdQ inh inactive and PDI turbidity inactive.
For O=C(CCCOc1ccccc1)Nc1ccccc1C(F)(F)F the results were Efflux pump inh 10, PvdQ inh inactive, PDI turbidity inactive, Rtt109 Vps75 inactive, Yeast cmpd fluor inactive, CaMdr1 efflux inh inactive, CaCdr2 efflux inh inactive and CaCdr1 efflux inh inactive.
CC(C)CC#Cc1cnc2c(c1)C(=O)N([C@H](C)CO)C[C@@H](C)[C@H](CN(C)C(=O)C1CCOCC1)O2 was read as ERp5 inh inactive.
For CCn1c2ccccc2c2cc(NC(=O)C(C)OC(=O)c3ccc(NC(=O)CC#N)cc3)ccc21 (stereo not given) the results were Efflux pump inh 0.4, ERp5 inh inactive, PvdQ inh inactive, PDI turbidity inactive, Rtt109 Vps75 inactive, Yeast cmpd fluor inactive, CaMdr1 efflux inh inactive, CaCdr2 efflux inh inactive and CaCdr1 efflux inh inactive.
O=C(NCC1CCCO1)C1CCCN(S(=O)(=O)c2cccc(C(F)(F)F)c2)C1 (stereo not given) was read as Efflux pump inh 1.3, ERp5 inh inactive, PvdQ inh inactive, PDI turbidity inactive, Rtt109 Vps75 inactive, Yeast cmpd fluor inactive, CaMdr1 efflux inh inactive, CaCdr2 efflux inh inactive and CaCdr1 efflux inh inactive.
Screening COc1ccc(C(C(=O)NC2CCCC2)N(CCC(C)C)C(=O)CCC(=O)Nc2cc(C)on2)cc1 (stereo not given) returned Efflux pump inh inactive, ERp5 inh inactive, PvdQ inh inactive, PDI turbidity inactive and Rtt109 Vps75 inactive.
For COc1cc(OC)c(-c2noc(C(=O)OC(C)(C)C)c2C(=O)OC(C)(C)C)c(OC)c1 the results were Efflux pump inh 1.2, PvdQ inh inactive, PDI turbidity inactive, Rtt109 Vps75 inactive, Yeast cmpd fluor inactive, CaMdr1 efflux inh inactive, CaCdr2 efflux inh inactive and CaCdr1 efflux inh inactive.
For O=C(C1CC1)N1CC(=O)N2[C@H](CO)[C@@H](c3ccc(C#Cc4cccc(F)c4)cc3)[C@H]2C1 the results were ERp5 inh inactive.
`Cc1ccc(CCNC(=O)CCCn2nc(C)c3c(C)n(-c4ccc(C)cc4)nc3c2=O)cc1` gave Efflux pump inh inactive, ERp5 inh inactive, PvdQ inh inactive, PDI turbidity inactive, Rtt109 Vps75 inactive, Yeast cmpd fluor inactive, CaMdr1 efflux inh inactive, CaCdr2 efflux inh inactive and CaCdr1 efflux inh inactive.
For CCCCCc1ccc(OCCC[n+]2ccccc2)c(CCCCC)c1 the results were Efflux pump inh inactive, ERp5 inh inactive, PvdQ inh inactive, PDI turbidity inactive and Rtt109 Vps75 inconclusive.
